In the library only some 3.5% were active in any assay of this set; here they are far more common.
LmPK inhibitor: blocks Leishmania mexicana pyruvate kinase activity. Q27686. purified LmPK, Kinase-Glo ATP luminescence, 1 h. Potency, µM (doses to about 57.5 µM), for the others: top-dose activity change, negative = inhibition, most hits filed as inhibitors. actives 0.37% (n = 290,000); further: on the % scale 0 is the no-effect control and ±100 the full control effect
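qHTS format; LmPK 0.1 nM; substrates PEP 0.5 mM and ADP 0.1 mM. One-hour room-temperature incubation, then coupled luciferase luminescence; 0.5 nM enzyme wells mark activation.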
RE007 growth inh: less growth of the S. pombe RE007 Vpr strain; S. pombe RE007 Vpr strain, BacTiter-Glo ATP luminescence, 24 h; Potency, µM (series often up to 92.2 µM), inactives show at the top dose activity change, negative = less growth, actives largely listed as inhibitors; actives 0.21% (n = 360,000); active means well fitted falling curve with a large enough effect; inconclusive means small, poorly fitted or top-dose-only effect; inactive means no such curve, though single readings can be large or run the other way; further: on the % scale 0 is the no-effect control and ±100 the full control effect; nearly all actives have a fitted effect of over 50% in size
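Fission yeast strain RE007, carrying one chromosomally integrated HIV-1 vpr copy, was seeded at OD 0.01 in PMG+AL medium with 23 nL pinned compound. After 24 h at 30 °C and 99% humidity, viability was read by BacTiter-Glo luminescence.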
NS1 function inh: influenza NS1 inhibition; Potency, µM (series often up to 46.1 µM), without a hit: at the top dose activity, positive = more growth; actives 0.4% (n = 270,000); AID 2326; calls by dose curve; further: actives are rising curves; nearly all actives have a fitted effect of over 50% in size
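S. cerevisiae expressing influenza A NS1, grown in glucose, washed, then diluted 1:100 into pH 6.0 -URA galactose medium with 23 nl compound. Growth recovery read as OD600; NS1-free strain serves as control.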
Giardia FBPA inh: Giardia lamblia aldolase inhibition. AID 2451. actives 0.71% (n = 290,000). A8B2U2. purified Giardia FBPA. Potency, µM (top dose mostly 59.6 µM), for the others: top-dose activity, negative = inhibition, actives largely listed as inhibitors; further: on the % scale 0 is the no-effect control and ±100 the full control effect; nearly all actives have a fitted effect of over 55% in size
Target sequence (A8B2U2 whole entry, looked up): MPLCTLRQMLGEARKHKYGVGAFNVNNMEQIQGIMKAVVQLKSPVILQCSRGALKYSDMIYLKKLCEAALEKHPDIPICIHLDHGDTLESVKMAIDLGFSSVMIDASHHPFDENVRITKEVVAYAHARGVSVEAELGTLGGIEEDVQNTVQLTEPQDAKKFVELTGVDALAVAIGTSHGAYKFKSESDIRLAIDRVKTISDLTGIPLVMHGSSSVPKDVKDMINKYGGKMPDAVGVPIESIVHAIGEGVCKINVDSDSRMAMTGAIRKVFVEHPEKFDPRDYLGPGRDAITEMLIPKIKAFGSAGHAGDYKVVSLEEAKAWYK
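40 nM FBPA preincubated 10 min at RT with compound (up to 57.5 uM final), then substrate plus GAPDH/TPI/NAD/arsenate coupling and diaphorase/resazurin added. Fluorescence read after 20 min at RT, 525/598 nm.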
Tb PYK inh: blocks Trypanosoma brucei pyruvate kinase | Potency, µM (doses to about 76.8 µM), without a hit: at the top dose activity, negative = inhibition, usual class: inhibitors | actives 0.12% (n = 410,000) | Q57TT1 | AID 624173 | TbPYK enzyme, Kinase-Glo Plus ATP luminescence, 45 min; further: on the % scale 0 is the no-effect control and ±100 the full control effect; nearly all actives have a fitted effect of over 50% in size
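TbPYK + substrate in 50 mM TEA pH 7.2, 100 mM KCl, 10 mM MgCl2, 0.05% BSA, 0.01% Tween-20; cpd pinned; ADP 130 uM final; 45 min RT; Kinase-Glo Plus 10 min; luminescence endpoint.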
Sm TGR block: blocks Schistosoma mansoni thioredoxin glutathione reductase; Q962Y6; purified TGR, DTNB reduction, TNB absorbance 405 nm; Potency, µM (doses to about 114 µM), without a hit: at the highest dose activity change, negative = inhibition, usual class: inhibitors; actives 3% (n = 360,000); AID 485364; further: on the % scale 0 is the no-effect control and ±100 the full control effect; nearly all actives have a fitted effect of over 60% in size
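First, TGR (20 nM dispensed) and NADPH were mixed with compound. Second, a 15 min room-temperature incubation followed. Third, further NADPH and then DTNB were added to start the reaction. Finally, TNB absorbance was monitored kinetically.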
Active calls of the source: *; ? = inconclusive; / = no result given; ! = repeats disagree; [ ] = another dose, or the depositor's remark. Unless noted, the call rests on the fitted dose curve; in most records, active means well fitted curve in the direction sought with a large enough effect; inconclusive means small, poorly fitted or top-dose-only effect, or another doubt; inactive means no such curve, though single readings can be large; an effect the other way counts as inactive or inconclusive. Potency means the concentration at half of the fitted maximal effect.

SMILES	LmPK inhibitor	RE007 growth inh	NS1 function inh	Giardia FBPA inh	Tb PYK inh	Sm TGR block
COc1coc(C(O)C[N+](=O)[O-])cc1=O (stereo not given)	-2%	-13%	3%	-19%	?	50µM*
COc1ccc2c(c1)CCc1c-2nc2ccccc2c1N1CCOCC1	-2%	-14%	-11%	?	-3%	40µM*
Cc1ccc(N/N=C(\Cc2nc3ccccc3[nH]2)c2ccccc2)cc1	3%	-22%	21%	1%	-7%	40µM*
COc1ccc(NC(=O)COc2ccc(-n3cnnn3)cc2)cc1OC	/	-2%	/	/	-15%	1%
O=C(CSc1nnc(-c2cccnc2)n1Cc1ccccc1)NCc1ccco1	8%	-9%	6%	-4%	-1%	13µM*
O=C(/C=C/c1ccc([N+](=O)[O-])s1)N1CCCC1	0%	?	/	-5%	1%	28µM*
O=C(CSc1nnc(CNC(=O)c2c(F)cccc2Cl)o1)NCc1ccc(F)cc1	-9%	1%	-15%	/	1%	-2%
COc1ccc(CNC(=O)c2sc3nc4n(c(=O)c3c2C)CCCCC4)cc1	/	/	/	/	-27%	8.9µM*
Cc1ccc(C(=O)c2cn(CC(=O)Nc3ccc4c(c3)OCCO4)c3nc(C)ccc3c2=O)cc1	/	/	/	/	1%	4%
Cc1ccc(N2NC3(CCN(C(N)=O)CC3)NC2=O)cc1	1%	39%	-2%	-6%	-8%	40µM*
N#C/C(C(=O)c1ccccc1)=C1/CCCCCN1	-18%	28µM*	-14%	10%	0%	2%
COCCNC(=S)NC(=O)c1ccc(C(C)(C)C)cc1	-1%	-24%	/	-13%	-4%	40µM*
Cc1ccc(-c2csc(NC(=O)c3cccc(N4C(=O)CCC4=O)c3)n2)o1	2%	-2%	-9%	-14%	-19%	8.9µM*
CC(C)(C)c1nc(S(=O)(=O)c2ccc(Cl)cc2)c(N2CCOCC2)o1	-7%	0%	0%	7%	-24%	8.9µM*
COc1ccc2oc(=O)c(C(=O)N3CCN(C(=O)c4ccco4)CC3)cc2c1	0%	-5%	-4%	0%	11%	40µM*
CCSc1ccc(-c2nn(-c3ccccc3)cc2/C=C(/C#N)C(=O)NC)cc1	5%	3%	2%	3%	-3%	1%
O=C(NC(N1CCOCC1)C(Cl)(Cl)Cl)c1ccccc1Cl (stereo not given)	0%	8%	/	2%	-1%	20µM*
Cc1cc(C)c2[nH]c(=O)c(C(c3nnnn3CC3CCCO3)N3CCC(C)CC3)cc2c1 (stereo not given)	5%	2%	-20%	-17%	-14%	14µM*
CCOc1ccc2cc(C3CC(c4ccco4)=NN3S(C)(=O)=O)c(=O)[nH]c2c1 (stereo not given)	-1%	-8%	4%	-12%	7%	3.2µM*
OCCN1CCN(CC(O)COC(c2ccc(F)cc2)c2ccc(F)cc2)CC1 (stereo not given)	-7%	-13%	2%	?	18%	-20%
Cc1n[nH]c(C)c1S(=O)(=O)N1CCCC(C(=O)Nc2ccc(Cl)cc2)C1 (stereo not given)	/	/	/	/	-5%	5%
CCOC(=O)c1c(NC(=O)CN2CCCCC2)sc(CN(C)C)c1-c1ccccc1	8%	2%	6%	1%	0%	7%
CCOC(=O)C1C(=O)C(C(=O)OCC)C(c2cccnc2)NC1c1cccnc1 (stereo not given)	2%	-10%	-10%	-3%	-13%	25µM*
COc1cc(NC(=O)c2ccccc2)cc(OC)c1	-20%	-16%	-149%	0%	-1%	-1%
CCn1c(O)c(N=Nc2ccc3ccccc3n2)c2ccccc21	-3%	38%	-5%	-8%	-2%	-29%
SMILES	LmPK inhibitor	RE007 growth inh	NS1 function inh	Giardia FBPA inh	Tb PYK inh	Sm TGR block
CC(C)Oc1ccc(CNC(=O)c2ccc(CS(=O)Cc3ccccc3Cl)o2)cc1 (stereo not given)	/	/	/	/	0%	45µM*
Cc1cc(C)cc(N2CCn3c2nc2c3c(=O)n(Cc3c(F)cccc3Cl)c(=O)n2C)c1	/	/	/	/	4%	-4%
O=C(O)c1cccc(NC(=S)NC(=O)c2ccc(-c3ccc(Cl)cc3)o2)c1	2%	-13%	/	-7%	-8%	20µM*
O=c1c2ccccc2sn1-c1cc(S(=O)(=O)N2CCOCC2)ccc1N1CCOCC1	-5%	1%	10%	?	4.5µM*	25µM*
CCSC1(SCC)N=C(N)C2(C#N)C(c3ccccc3)NC(C)=C(C)C12C#N (stereo not given)	2%	56µM*	7%	0%	-3%	-6%
COc1ccc(NC(=O)CSc2ccc3nc(-c4ccccc4)cn3n2)c(OC)c1	/	/	/	/	-3%	3%
CCOc1ccc(S(=O)(=O)Nc2cc3c(C(=O)OCc4ccccc4)c(C)oc3c3ccccc23)cc1	/	/	/	/	-4%	-27%
O=C(/C=C/c1ccco1)Nc1ccc(CN2CCOCC2)cc1	1%	0%	1%	5%	3%	20µM*
Cc1ccc(N(Cc2cc(=O)[nH]c3ccccc23)C(=O)CCl)c(C)c1	2%	6%	-3%	6%	-13%	13µM*
C[C@@H](O[C@H]1OCCN(Cc2n[nH]c(=O)[nH]2)[C@@H]1c1ccc(F)cc1)c1cc(C(F)(F)F)cc(C(F)(F)F)c1	/	/	/	/	-7%	/
COc1ccc(C(C)C)cc1S(=O)(=O)NCCc1c(C)[nH]c2ccc(C)cc12	/	/	/	/	-5%	-2%
O=C(Nc1ccc2c(c1)CCC2)c1ccc(Br)o1	-29%	?	-34%	-21%	-3%	-23%
O=C(Nc1cccc(S(=O)(=O)NC2=NCCC2)c1)c1cc(-c2ccco2)nc2ccccc12	0%	-17%	15%	-29%	-4%	18µM*
Cc1ccc(S(=O)(=O)C=CS(=O)(=O)c2ccc(C)cc2)cc1	/	1.4µM*	/	/	?	/
O=C(O)/C=C/C(=O)N1N=C(c2ccco2)CC1c1ccco1 (stereo not given)	0%	-10%	3%	-1%	-1%	?
CCOC(=O)c1c(C)oc(=O)c(CC)c1O	/	5%	/	/	-1%	/
O=C(NC(=S)NCCc1ccccc1)c1cccc(Cl)c1	3%	-18%	2%	/	-10%	40µM*
NC(N)=NS(=O)(=O)c1ccc(NC(=S)NC(=O)c2ccccc2)cc1	0%	-4%	0%	?	-9%	16µM*
Cc1nc(NS(=O)(=O)c2ccccc2)sc1NC(=O)Nc1ccc(Cl)cc1	6%	-2%	9%	-15%	1%	5.6µM*
